Data from PubChem BioAssay AID602261 (Sanford-Burnham Center for Chemical Genomics, 2012).
About 2,400 (0.67%) of roughly 360,000 compounds were called active.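 How the source made its calls: active means compounds whose normalised, plate-corrected inhibition of enzyme fluorescence in the single-dose primary screen is 50% or more; inactive means the rest.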 The sample as a whole holds a higher share of actives than the screen did.

The compounds below were run against Fatty acid synthase (Homo sapiens) (UniProt P49327) (assay: FAS thioesterase domain inhibitors, primary screen, biochemical, fluorescence intensity, uHTS (AID 602261;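 further: 0% = DMSO with enzyme and 100% = substrate without enzyme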)). Details: recombinant FAS-TE, OMFH fluorogenic substrate, fluorescence endpoint; at 15 µM; hits give high values.
Sequence of Fatty acid synthase (Homo sapiens) (P49327 whole entry, looked up, the tested form may be a part): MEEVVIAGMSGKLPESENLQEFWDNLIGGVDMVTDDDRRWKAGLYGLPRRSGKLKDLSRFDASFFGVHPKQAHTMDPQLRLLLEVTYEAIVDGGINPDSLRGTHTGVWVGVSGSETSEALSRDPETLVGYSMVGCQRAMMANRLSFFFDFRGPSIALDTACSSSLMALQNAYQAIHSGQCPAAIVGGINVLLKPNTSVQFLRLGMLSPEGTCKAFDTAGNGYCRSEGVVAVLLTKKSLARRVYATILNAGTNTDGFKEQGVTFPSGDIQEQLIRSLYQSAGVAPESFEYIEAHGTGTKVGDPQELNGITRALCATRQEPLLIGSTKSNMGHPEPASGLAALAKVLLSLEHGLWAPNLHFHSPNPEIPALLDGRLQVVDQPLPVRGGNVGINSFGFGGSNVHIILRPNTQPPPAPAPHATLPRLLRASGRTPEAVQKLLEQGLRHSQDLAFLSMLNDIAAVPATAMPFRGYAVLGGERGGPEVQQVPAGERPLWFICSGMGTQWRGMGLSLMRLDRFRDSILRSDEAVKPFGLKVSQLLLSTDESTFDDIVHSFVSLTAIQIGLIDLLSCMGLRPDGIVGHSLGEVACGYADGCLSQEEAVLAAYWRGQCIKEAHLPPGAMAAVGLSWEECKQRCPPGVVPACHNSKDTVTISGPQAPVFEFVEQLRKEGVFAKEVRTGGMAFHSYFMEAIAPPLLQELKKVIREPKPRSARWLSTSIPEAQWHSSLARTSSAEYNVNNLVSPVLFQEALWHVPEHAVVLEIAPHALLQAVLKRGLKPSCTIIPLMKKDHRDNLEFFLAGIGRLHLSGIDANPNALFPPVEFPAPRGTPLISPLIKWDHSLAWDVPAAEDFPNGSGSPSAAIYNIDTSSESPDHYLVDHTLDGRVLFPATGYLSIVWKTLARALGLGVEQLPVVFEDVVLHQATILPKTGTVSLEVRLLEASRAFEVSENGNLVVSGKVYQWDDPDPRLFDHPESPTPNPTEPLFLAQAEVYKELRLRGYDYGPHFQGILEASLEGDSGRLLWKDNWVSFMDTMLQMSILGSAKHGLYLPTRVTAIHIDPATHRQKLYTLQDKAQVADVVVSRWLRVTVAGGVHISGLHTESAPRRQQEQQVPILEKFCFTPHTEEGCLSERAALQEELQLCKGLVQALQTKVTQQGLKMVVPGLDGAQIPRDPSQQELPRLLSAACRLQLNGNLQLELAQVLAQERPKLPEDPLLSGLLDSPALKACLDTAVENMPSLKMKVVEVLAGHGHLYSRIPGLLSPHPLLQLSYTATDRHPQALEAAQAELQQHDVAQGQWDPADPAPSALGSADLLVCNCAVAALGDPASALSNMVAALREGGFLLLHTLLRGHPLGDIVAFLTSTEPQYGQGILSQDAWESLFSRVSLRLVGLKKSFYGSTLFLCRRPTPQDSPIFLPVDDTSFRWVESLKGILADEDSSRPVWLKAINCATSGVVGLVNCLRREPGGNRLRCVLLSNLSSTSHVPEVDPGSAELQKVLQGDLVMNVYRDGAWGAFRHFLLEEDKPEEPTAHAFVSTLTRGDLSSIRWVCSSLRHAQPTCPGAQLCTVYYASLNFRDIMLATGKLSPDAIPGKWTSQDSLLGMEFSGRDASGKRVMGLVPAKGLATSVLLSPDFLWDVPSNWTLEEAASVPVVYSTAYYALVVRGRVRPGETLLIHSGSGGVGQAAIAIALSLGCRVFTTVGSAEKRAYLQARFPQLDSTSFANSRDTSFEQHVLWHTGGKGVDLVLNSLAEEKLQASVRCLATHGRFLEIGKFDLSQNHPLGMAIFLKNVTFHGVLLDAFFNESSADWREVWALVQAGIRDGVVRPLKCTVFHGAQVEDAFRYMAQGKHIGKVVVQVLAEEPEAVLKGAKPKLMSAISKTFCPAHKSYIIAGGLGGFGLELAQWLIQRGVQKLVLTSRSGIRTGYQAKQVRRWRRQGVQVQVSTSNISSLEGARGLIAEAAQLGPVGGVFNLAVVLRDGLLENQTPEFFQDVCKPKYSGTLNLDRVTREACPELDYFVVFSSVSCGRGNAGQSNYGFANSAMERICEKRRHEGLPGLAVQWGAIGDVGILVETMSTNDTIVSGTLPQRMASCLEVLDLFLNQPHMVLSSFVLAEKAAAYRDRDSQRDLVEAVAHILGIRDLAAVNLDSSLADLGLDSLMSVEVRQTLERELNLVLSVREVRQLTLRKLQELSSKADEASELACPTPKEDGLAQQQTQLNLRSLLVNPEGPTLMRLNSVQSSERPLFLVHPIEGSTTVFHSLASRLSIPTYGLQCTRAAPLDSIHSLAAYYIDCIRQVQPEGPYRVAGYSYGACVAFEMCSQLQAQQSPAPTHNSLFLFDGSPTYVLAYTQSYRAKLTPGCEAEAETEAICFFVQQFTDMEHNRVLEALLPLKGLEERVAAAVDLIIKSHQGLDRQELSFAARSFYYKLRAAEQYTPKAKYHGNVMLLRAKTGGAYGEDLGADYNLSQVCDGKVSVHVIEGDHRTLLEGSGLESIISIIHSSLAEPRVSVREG

Row | Structure (SMILES) | inhibition
1 | CSCCC(NC(=O)COc1ccccc1)C(=O)OCc1ccc(Cl)cc1 (centres undefined) | 24.4% (inactive)
2 | CCOc1ccc2[nH]c(=S)sc2c1 | -1.4% (inactive)
3 | COc1ccc(Br)c(Cn2c(C)c(C(=O)NCc3cccs3)sc2=O)c1 | 19.7% (inactive)
4 | COC(=O)c1sc2[nH]c(=S)n(N)c(=O)c2c1C | -6.3% (inactive)
5 | CCC(C)NC(=O)C1CCCN(C(=O)NC2CCCCC2)C1 (centres undefined) | -6.1% (inactive)
6 | O=C(CCCl)Nc1ccc(S(=O)(=O)NCc2ccco2)cc1 | -1.3% (inactive)
7 | Oc1c(Br)cc(/C=N/NC(=S)NCC2CCCO2)cc1Br (centres undefined) | -3.3% (inactive)
8 | Cc1cccc(NC(=O)C(C)N2C(=O)C3C4CC(C(Br)C4Br)C3C2=O)c1 (centres undefined) | 20.5% (inactive)
9 | Cc1cc(C)n2nc(CNS(=O)(=O)c3c(F)c(F)c(F)c(F)c3F)nc2n1 | 12.1% (inactive)
10 | CC1(C)CC(=O)C(C2=NC(C)(C)Cc3ccccc32)=C(O)C1 | -7% (inactive)
11 | CC1CN(C(=O)c2cc(COc3c(F)cccc3F)on2)CCN1C (centres undefined) | -5.4% (inactive)
12 | O=C(c1ccco1)N1CCN=C1SCc1cccc(Cl)c1 | 5.3% (inactive)
13 | CCOC(=O)[C@H]1[C@H]2COc3ccc(OC)cc3[C@@H]2N2C(=O)c3ccc(F)cc3NC(=O)[C@@]12C | -4.6% (inactive)
14 | Cc1cccc(N(CC(=O)N2CCCC2)S(C)(=O)=O)c1C | -4.4% (inactive)
15 | O=C(CNC(=O)OCc1ccccc1)NC1CCCCNC1=O (centres undefined) | -2.6% (inactive)
16 | Cc1cccc(-n2c(SCC(=O)Nc3cccc(S(=O)(=O)NC4=NCCCCC4)c3)nc3ccccc3c2=O)c1C | 71.3% (active)
17 | Cc1ccc(S(=O)(=O)N2CCN(C)CC2)cc1C(=O)NC1CCCCC1 | -7% (inactive)
18 | CC[C@]12c3[nH]c4ccc(Cl)cc4c3CCN1C(=O)[C@@H](CC(=O)NCCCOC)C[C@@H]2C(=O)N1CCN(C(=O)C2CC2)CC1 | -5.2% (inactive)
19 | COCCNC(=O)CCCn1c(=O)c2ccccc2n(Cc2cccc([N+](=O)[O-])c2)c1=O | 55.7% (active)
20 | C/C(=N\Nc1nc(N2CCOCC2)nc(N2CCOCC2)n1)c1ccc([N+](=O)[O-])cc1 | 57.8% (active)

Row | Structure (SMILES) | inhibition
21 | CC1=C(C)CC2C(=O)N(c3cccc4ccccc34)C(=O)C2C1 (centres undefined) | 7.3% (inactive)
22 | O=C(/C=C/c1cccc([N+](=O)[O-])c1)N1CCN(Cc2ccccc2)CC1 | 69.8% (active)
23 | CCOCCOC(=O)C1=C(C)NC(=O)NC1c1ccc2c(c1)OCO2 (centres undefined) | -6.1% (inactive)
24 | COc1ccccc1-n1cnc2cc(NS(=O)(=O)c3ccccc3)ccc21 | 0.1% (inactive)
25 | Cc1ccc(NC(=O)CSc2nnc(CNC(=O)c3ccccc3F)o2)cc1 | -4.2% (inactive)
26 | CC(=O)c1nn(-c2cccc(Br)c2)cc1C(=O)c1cccc2ccccc12 | 27.7% (inactive)
27 | C/C(=N\NC(=O)c1cccnc1)c1ccc(-n2ccnc2)cc1 | -10.3% (inactive)
28 | COc1ccc(C(C)=O)cc1COC(=O)Cn1cnc2ccccc2c1=O | -2.7% (inactive)
29 | Cc1cccc(N2C(=O)C3C(c4ccccc4)OC4(C(=O)c5ccccc5C4=O)C3C2=O)c1 (centres undefined) | -2.5% (inactive)
30 | COc1ccc(-c2ccc(OC(=O)NC3CCS(=O)(=O)C3)cc2)cc1 (centres undefined) | -3.8% (inactive)
31 | CC1=CC(=C(C#N)c2nc3ccccc3s2)C=C(C)N1c1ccc(F)cc1F | 59.2% (active)
32 | COc1c(C)cc(C(O)c2ncc(-c3cccc(C(F)(F)F)c3)[nH]2)cc1C (centres undefined) | 7.9% (inactive)
33 | O=C(Cc1ccc(Cl)c(Cl)c1)Nc1ccc(SC(F)F)cc1 | 66.1% (active)
34 | CC1(c2cccc(N)c2)OCCO1 | -9.3% (inactive)
35 | COc1ccc(NC(=O)/C(Cl)=C(/Cl)S(=O)Cc2ccc(C)cc2)cn1 (centres undefined) | 53.3% (active)
36 | CC1CCN(S(=O)(=O)c2ccc(NC(=O)C3CC(=O)N(c4ccccc4)C3)cc2)CC1 (centres undefined) | 4.6% (inactive)
37 | Cc1cccc(N=C2SC(C)CN2C(=O)CN2C(=O)NC3(CCCC3)C2=O)c1 (centres undefined) | 3.9% (inactive)
38 | COc1ccc(CN2CCCC(C(=O)c3ccc(Cl)cc3)C2)cc1Cn1cncn1 (centres undefined) | -9.9% (inactive)
39 | CC1c2nc3ccccc3n2C(CC(=O)NCCCN2CCOCC2)C(=O)N1Cc1ccccc1 (centres undefined) | -2.2% (inactive)
40 | COc1ccc2c(c1)[C@H]1[C@H](CO2)[C@H](c2ccccc2)[C@]2(C)C(=O)Nc3cc(F)c(F)cc3C(=O)N12 | 71.2% (active)

Row | Structure (SMILES) | inhibition
41 | O=C(CCl)Nc1ccc(Sc2ccc(NC(=O)CCl)cc2)cc1 | 2.8% (inactive)
42 | CC(C)(C)NC(=O)NC(=O)COC(=O)Cc1c(F)cccc1Cl | 4.6% (inactive)
43 | CN(C(=O)c1ccc(NC(=O)Cc2cccc(NC(=O)C3CCN(C(=O)c4ccccc4)CC3)c2)cc1)C1CC1 | -9.5% (inactive)
44 | CCOc1cc(/C=N/NC(=O)OC)ccc1OCCSc1ccc(Cl)cc1 | -4.3% (inactive)
45 | Cc1ccc2c(c1)NC(=O)[C@@]1(C)[C@@H](c3ccccc3)[C@H]3COc4ccc(Cl)cc4[C@@H]3N1C2=O | 15.6% (inactive)
46 | Cc1ccc([C@H]2N[C@]3(CCCN(CC4CCCCC4)C3=O)[C@H]3C(=O)N(Cc4ccccc4)C(=O)[C@@H]23)cc1 | 21.4% (inactive)
47 | COc1ccc(NS(=O)(=O)c2cc(NC(=O)c3ccc(S(=O)(=O)N(C)C)cc3)ccc2N2CCOCC2)cc1 | 88.6% (active)
48 | Cc1ccccc1CSc1nnc(-c2ccccn2)n1N | -5.3% (inactive)
49 | CCc1nc2c(OCc3ccc(Cl)cc3Cl)cccn2c1N(C)C(=O)C(C)C | 9.4% (inactive)
50 | CCCCCc1c(Cc2ccccc2)ncn1CCc1ccccc1OC | 11% (inactive)
51 | Cc1c(C(=O)N2CCCC2)c(S(=O)(=O)NCC(C)c2ccccc2)c(C)n1C (centres undefined) | 2.1% (inactive)
52 | CSCCC(NC(=O)COc1ccccc1)C(=O)OCC(=O)c1cc2ccccc2o1 (centres undefined) | 70.7% (active)
53 | COc1ccc(NS(=O)(=O)c2ccc(N3CCOCC3)c(NC(=O)/C=C/C(=O)O)c2)cc1 | -5.8% (inactive)
54 | CCc1cc(CNC(=O)CC2C(=O)NCCN2Cc2ccccc2C(F)(F)F)on1 (centres undefined) | -2.9% (inactive)
55 | CC1(C(=O)NS(=O)(=O)c2ccc(C#N)cc2)CCN1C(=O)c1ccc(C2CCCCC2)cc1 (centres undefined) | 62.6% (active)
56 | CC(/C=C/c1ccccc1)=N\NC(=O)C1CC1(C)c1ccccc1 (centres undefined) | 20% (inactive)
57 | COc1cccc(-c2noc(C3CCCN(C(=O)c4ccc(F)cc4)C3)n2)c1 (centres undefined) | -3.3% (inactive)
58 | CCOc1ccc(CCNC(=O)COC(=O)c2ccc(F)c(S(=O)(=O)N3CCOCC3)c2)cc1OCC | -4.3% (inactive)
59 | CC(=O)c1ccc(N2CCN(S(=O)(=O)c3ccc4c(c3)CC(=O)N4C)CC2)cc1 | 8.9% (inactive)
